Test results taken from PubChem BioAssay.
Potency and affinity values are given separately. Active and inactive are the calls of the source. A call without a number means that no potency is given here. No rule for the calls is given here.

What follows are compounds tested against Plasmodium falciparum protein kinase 6 (PK6, PF3D7_1337100) (UniProt Q8IDW1) (assay: PfPK6 kinase inhibitors, biochemical, TCAMS library (AID 1159586)). Conditions: recombinant PfPK6, Kinase-Glo ATP depletion luminescence.
Chain of Plasmodium falciparum protein kinase 6 (PK6, PF3D7_1337100) (Q8IDW1 1-305): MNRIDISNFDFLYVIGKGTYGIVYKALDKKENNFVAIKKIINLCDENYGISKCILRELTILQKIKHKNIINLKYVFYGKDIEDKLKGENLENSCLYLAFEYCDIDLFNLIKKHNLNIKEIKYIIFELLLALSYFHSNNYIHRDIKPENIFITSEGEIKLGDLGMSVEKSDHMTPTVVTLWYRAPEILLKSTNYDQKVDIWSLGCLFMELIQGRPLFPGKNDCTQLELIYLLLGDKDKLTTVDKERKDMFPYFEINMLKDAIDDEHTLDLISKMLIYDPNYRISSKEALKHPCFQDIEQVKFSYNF
With `O=C(/C=C/c1ccc(Cl)c(Cl)c1)NCCCCCN1CCC(NC(=O)Nc2ccc(Cl)c(C(F)(F)F)c2)CC1` the outcome was “inactive”.
With `Cc1cc(CNCCCCCNCc2ccc(Cl)cc2)ccc1O` the outcome was “inactive”.
For `O=C(Nc1ccc(F)cc1)NC1CCN(c2ccnc3cc(Cl)ccc23)CC1`, the outcome was “inactive”.
For `COc1cc(OC)c(NC(=O)C2c3ccccc3C(=O)N(C)C2c2cccs2)cc1Cl` (stereo not given), the outcome was “inactive”.
With `Cc1[nH]cc(Br)c(=O)c1-c1ccc(Oc2ccccc2)cc1` the outcome was “inactive”.
`COc1ccc2nccc([C@@H](O)CN3CCC(NCc4ccc5c(c4)NC(=O)C(C)(C)O5)CC3)c2c1` was tested, and the outcome was “inactive”.
For `CCCN1CCN(c2cc(S(=O)(=O)Nc3ccc(C(=O)NCc4cccc(C(F)(F)F)c4)cc3)ccc2OC)CC1`, the outcome was “inactive”.
For `CC(C)CNCc1cccc(-c2cccc(CN(CCCN3CCN(C)CC3)C(=O)Nc3ccccc3)c2)c1`, the outcome was “inactive”.
For `C=CCOC(=O)N1CCC(CNCc2cccc(-c3ccc(-c4nc5c(C)cccc5[nH]4)s3)c2)C1` (stereo not given), the outcome was “inactive”.
For `Cc1nc2ccc3ccc(CNc4ccc5c(c4)CN([C@H](CCC(=O)O)C(=O)O)C5=O)cc3c2c(=O)[nH]1`, the outcome was “inactive”.
In the case of `O=C(CN(c1cccc(C(F)(F)F)c1)S(=O)(=O)c1ccc(Cl)cc1)NCCC(c1ccccc1)c1ccccc1`, the outcome is reported as “inactive”.
For `CCOc1ccc(-c2nc(NC(=O)COc3ccc(OC)cc3)sc2C)cc1`, the outcome was “inactive”.
In the case of `CC(=O)Nc1csc(-c2cnc(/C=C(\C)C[C@@H]3OC[C@H](C[C@@H]4O[C@H]4[C@@H](C)[C@H](C)O)[C@@H](O)[C@H]3O)o2)c1`, the outcome is reported as “inactive”.
In the case of `NC(N)=NN=Cc1ccc2ccc3ccccc3c2c1`, the outcome is reported as “inactive”.
For `COc1cccc(C(=O)Nc2ccc(S(=O)(=O)c3cc4c(cc3OC)CCN(C)CC4)cc2)c1`, the outcome was “inactive”.
In the case of `CCOc1ccc(-c2nonc2NC(=O)c2ccc(F)cc2)cc1OCC`, the outcome is reported as “inactive”.
For `CC(C)CCNC(=O)C1Cc2c([nH]c3cc(Br)ccc23)C2(CCN(Cc3ccccc3)CC2)N1` (stereo not given), the outcome was “inactive”.
With `c1ccc2ncc(CNCCCCCCCCNCc3cnc4ccccc4c3)cc2c1` the outcome was “inactive”.
`Cc1cc(N(C)C)nc(Nc2ccc(NC(=O)c3c(F)cccc3F)cc2)n1` was tested, and the outcome was “inactive”.
For `O=C(c1ccccc1F)N(Cc1ccc(Cl)cc1)c1ccccn1`, the outcome was “inactive”.
For `N#Cc1ccc(C=Cc2nccc3c2[nH]c2ccccc23)cc1`, the outcome was “inactive”.
`N#Cc1ccc(CN2CCCN(c3ccc(NC(=O)c4ccc(F)cc4)cc3)CC2)cc1` was tested, and the outcome was “inactive”.
`N#Cc1cccc(C(=O)Nc2cccc(-c3ccc(CN4CCCC4)cc3)c2)c1` was tested, and the outcome was “inactive”.
For `CN(C(=O)NCCc1ccccc1)C1CCN(CCCCCNC(=O)/C=C/c2ccc(Cl)c(Cl)c2)CC1`, the outcome was “inactive”.
In the case of `COc1ccccc1-n1ccnc1SCC(=O)Nc1cc(C(F)(F)F)ccc1Cl`, the outcome is reported as “inactive”.
`O=C(O)/C=C/c1cccc(F)c1F` was tested, and the outcome was “inactive”.
In the case of `Cc1cc(N[C@@H](Cc2ccccc2)C(=O)NCc2cccc(F)c2)nc(NCCc2cccs2)n1`, the outcome is reported as “inactive”.
In the case of `CCc1ccc(CN2CCC(CNC(=O)c3cc(-c4ccccc4Cl)cs3)C2)cc1` (stereo not given), the outcome is reported as “inactive”.
With `COc1cccc(-c2ccc3c(-c4cccc(S(C)(=O)=O)c4)cnc(N)c3c2)c1` the outcome was “inactive”.
With `COc1ccc2c(NN=Cc3ccc(N(C)C)cc3)ccnc2c1` the outcome was “inactive”.
`CCCc1cn2c3c(cc(C(=O)N[C@@H](Cc4ccccc4)[C@H](O)CNC4CCCCC4)cc13)N(C)S(=O)(=O)CC2` was tested, and the outcome was “inactive”.
With `Cc1cccc2[nH]c(-c3cccc(-c4cccc(NC(=O)CNC(=O)c5ccc(O)cc5)c4)c3)nc12` the outcome was “inactive”.
In the case of `NC1CCN(CCNCc2cccc(-c3ccc(-c4nc5ccc(F)cc5[nH]4)cc3)c2)C1` (stereo not given), the outcome is reported as “inactive”.
For `OC1CCCN(Cc2cccc(-c3ccc(-c4nc5ccc(C(F)(F)F)cc5[nH]4)cc3)c2)C1` (stereo not given), the outcome was “inactive”.
`COc1ccc(CNC2Cc3ccccc3C2)cc1-c1ccc(S(=O)(=O)NCCN2CCCC2)cc1` was tested, and the outcome was “inactive”.
In the case of `OC(CNCc1ccccc1Oc1ccccc1)c1cc(Br)cs1` (stereo not given), the outcome is reported as “inactive”.
With `CNc1nc(NN=Cc2cc3c(cc2[N+](=O)[O-])OCO3)nc(Nc2cccc(C(F)(F)F)c2)n1` the outcome was “inactive”.
For `Cc1cc(CNCC(CCNc2cc(=O)c3ccccc3[nH]2)NCc2cc(Br)cc(Br)c2)oc1C` (stereo not given), the outcome was “inactive”.
In the case of `CCc1cn2c3c(cc(C(=O)N[C@@H](Cc4ccccc4)[C@H](O)CNC4CCC4)cc13)N(C)S(=O)(=O)CC2`, the outcome is reported as “inactive”.
With `O=C(Nc1ccc(C(F)(F)F)cc1)c1ccc(S(=O)(=O)NC2CCN(Cc3ccccc3)C2)cc1` (stereo not given) the outcome was “inactive”.
